Data taken from publication PMC5540273 (PLoS ONE, 2017).

Legend:
Conditions in all cases: concentration: 1 μM, replicates: in singlicate; n = 1
DLK = tested on: T1, DLK
T1 construct: gene MAP3K12

DMPK2 = tested on: T2, DMPK2
T2 construct: gene CDC42BPG

DMPK = tested on: DMPK
DRAK1 = tested on: T3, DRAK1
T3 construct: gene STK17A

DRAK2 = tested on: T4, DRAK2
T4 construct: gene STK17B

DYRK1A = tested on: DYRK1A
DYRK1B = tested on: DYRK1B
DYRK2 = tested on: DYRK2
EGFR = tested on: EGFR
EIF2AK1 = tested on: EIF2AK1
EPHA1 = tested on: EPHA1
EPHA2 = tested on: EPHA2
EPHA3 = tested on: EPHA3
EPHA4 = tested on: EPHA4
EPHA5 = tested on: EPHA5
EPHA6 = tested on: EPHA6
EPHA7 = tested on: EPHA7
EPHA8 = tested on: EPHA8
EPHB1 = tested on: EPHB1
EPHB2 = tested on: EPHB2
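Further: KINOMEscan kinase panel screen.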

Compound | %Inh (DLK) | %Inh (DMPK2) | %Inh (DMPK) | %Inh (DRAK1) | %Inh (DRAK2) | %Inh (DYRK1A) | %Inh (DYRK1B) | %Inh (DYRK2) | %Inh (EGFR) | %Inh (EIF2AK1) | %Inh (EPHA1) | %Inh (EPHA2) | %Inh (EPHA3) | %Inh (EPHA4) | %Inh (EPHA5) | %Inh (EPHA6) | %Inh (EPHA7) | %Inh (EPHA8) | %Inh (EPHB1) | %Inh (EPHB2)
FC(F)(F)c1ccc(-c2ncn(CCCN3CCOCC3)c2-c2ccncc2)cc1 [SB-217780] | 0% | 1% | 28% | 15% | 6% | 6% | 0% | 25% | 19% | 10% | 6% | 5% | 0% | 12% | 0% | 7% | 0% | 0% | 0% | 0%
COc1ccc(-c2cc3c(C)nc(N)nc3n([C@H]3CC[C@H](OCCO)CC3)c2=O)cn1 | 0% | 0% | 8% | 16% | 14% | 0% | 0% | 0% | 12% | 8% | 13% | 0% | 0% | 12% | 11% | 11% | 0% | 0% | 0% | 0%
OCCCNc1nccc(-c2c(-c3cccc(C(F)(F)F)c3)nn3cc(C(F)(F)F)ccc23)n1 [GW630813] | 37% | 39% | 0% | 0% | 0% | 26% | 0% | 0% | 26% | 0% | 5% | 0% | 5% | 0% | 0% | 0% | 0% | 0% | 0% | 0%
CCCNC(=O)Nc1ccc(Oc2ncnc3ccn(C)c23)cc1 | 0% | 0% | 0% | 0% | 12% | 16% | 68% | 24% | 15% | 0% | 0% | 0% | 0% | 3% | 12% | 8% | 0% | 0% | 1% | 20%
CN1C(=O)C(Nc2ccccc2)=C(c2ccccc2)C1=O [SB-300079] | 1% | 0% | 0% | 0% | 0% | 0% | 17% | 10% | 16% | 0% | 0% | 0% | 0% | 0% | 4% | 0% | 0% | 0% | 17% | 0%
COc1cc2ncn(-c3cc(OCc4ccncc4)c(C(N)=O)s3)c2cc1OC [GSK336313] | 0% | 12% | 0% | 0% | 0% | 13% | 19% | 23% | 24% | 0% | 21% | 0% | 12% | 0% | 0% | 0% | 4% | 0% | 7% | 0%
Cc1ccc(Oc2ccc(Nc3ncnc4cc[nH]c34)cc2C)cn1 | 22% | 0% | 0% | 0% | 0% | 0% | 0% | 0% | 71% | 13% | 13% | 16% | 3% | 22% | 16% | 26% | 0% | 0% | 5% | 7%
Nc1nccc2scc(-c3ccc4c(c3)CCN4C(=O)Cc3ccccc3)c12 [GSK2576924] | 7% | 22% | 0% | 1% | 0% | 0% | 19% | 20% | 21% | 0% | 9% | 6% | 38% | 4% | 0% | 2% | 4% | 15% | 0% | 14%
Cn1c(=O)c(F)c(Nc2ccc(I)cc2F)c2c(=O)n(OC[C@H](O)CO)cnc21 | 0% | 20% | 17% | 0% | 10% | 0% | 0% | 0% | 3% | 0% | 36% | 15% | 0% | 16% | 5% | 12% | 14% | 19% | 20% | 34%
O=C1NC(=O)C(c2ccccc2)=C1Nc1cccc(O)c1 [SB-390534] | 0% | 0% | 0% | 5% | 0% | 25% | 0% | 0% | 7% | 0% | 24% | 0% | 8% | 0% | 0% | 10% | 16% | 0% | 0% | 0%
COc1cc2nccc(Nc3cccc(Oc4ccccc4)c3)c2cc1OC.Cl [GW284543] | 24% | 0% | 0% | 2% | 26% | 6% | 0% | 11% | 40% | 0% | 10% | 0% | 12% | 0% | 0% | 0% | 0% | 6% | 11% | 0%
